In the supplement of paper PMC6555819:

Legend:
Test in all cases: PBM binding z-score (relative to random genomic background probes); higher = stronger binding; sequences stand for … in GC…GCGATTGACAGCGTAGAATGAAGG
[1] = tested on: FXR:RXRa (NR concentration 270 nM, RXRa partner concentration 90 nM)
Outline: (§1)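 Antibodies against each partner of ligand-free nuclear receptor dimers (one per run) detected binding on custom Agilent 4×180K protein-binding microarrays after 1 h incubation. The double-stranded probes had 34-nt variable regions carrying direct-repeat seeds, single-nucleotide variants, half-site ablations and random human genomic background sequences. Binding z-scores, from regression-normalized fluorescence, use the random background probes as reference.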

[2] = tested on: LXRa:RXRa (NR concentration 270 nM, RXRa partner concentration 90 nM)
Outline: as §1

[3] = tested on: LXRa homodimer (NR concentration 270 nM)
Outline: as §1

[4] = tested on: LXRb:RXRa (NR concentration 270 nM, RXRa partner concentration 90 nM)
Outline: as §1

[5] = tested on: LXRb homodimer (NR concentration 270 nM)
Outline: as §1

[6] = tested on: PPARa:RXRa (NR concentration 270 nM, RXRa partner concentration 90 nM)
Outline: as §1

[7] = tested on: PPARg:RXRa (NR concentration 180 nM, RXRa partner concentration 90 nM)
Outline: as §1

[8] = tested on: PPARg:RXRa 270nM:90nM, anti-RXR (NR concentration 270 nM, RXRa partner concentration 90 nM)
Outline: as §1

[9] = tested on: PPARg:RXRa 30nM:10nM, anti-RXR (NR concentration 30 nM, RXRa partner concentration 10 nM)
Outline: as §1

[10] = tested on: PPARg:RXRa 90nM:30nM, anti-RXR (NR concentration 90 nM, RXRa partner concentration 30 nM)
Outline: as §1

[11] = tested on: PPARg:RXRa DBDmut IVT, anti-RXR (DBD mutation: RXRa K156A/R161A, NR concentration 270 nM, RXRa partner concentration 90 nM)
Outline: as §1

[12] = tested on: PPARg:RXRa IVT, anti-PPARg (NR concentration 270 nM, RXRa partner concentration 90 nM)
Outline: as §1

[13] = tested on: PPARg DBDmut:RXRa IVT, anti-PPARg (DBD mutation: PPARg1 K132A/R137A, NR concentration 270 nM, RXRa partner concentration 90 nM)
Outline: as §1

[14] = tested on: PPARg DBDmut IVT, anti-PPARg (DBD mutation: PPARg1 K132A/R137A, NR concentration 270 nM)
Outline: as §1

[15] = tested on: PPARg homodimer (NR concentration 180 nM)
Outline: as §1

[16] = tested on: PXR:RXRa (NR concentration 270 nM, RXRa partner concentration 90 nM)
Outline: as §1

[17] = tested on: PXR homodimer (NR concentration 270 nM)
Outline: as §1

[18] = tested on: RARa:RXR (NR concentration 270 nM, RXRa partner concentration 90 nM)
Outline: as §1

[19] = tested on: RARa homodimer (NR concentration 270 nM)
Outline: as §1

[20] = tested on: RARb:RXRa (NR concentration 270 nM, RXRa partner concentration 90 nM)
Outline: as §1

Question: What does the source list for CGTCCACGGTCAAGGTCAGTGAAAGAGACTCGAA?
Answer: PBM binding z-score [1]: 2.73; PBM binding z-score [2]: 1.71; PBM binding z-score [3]: -0.21; PBM binding z-score [4]: 1.6; PBM binding z-score [5]: -0.801; PBM binding z-score [6]: 2.61; PBM binding z-score [7]: 0.677; PBM binding z-score [8]: 1.15; PBM binding z-score [9]: -0.28; PBM binding z-score [10]: 0.438; PBM binding z-score [11]: 0.397; PBM binding z-score [12]: 1.53; PBM binding z-score [13]: -0.802; PBM binding z-score [14]: -1.07; PBM binding z-score [15]: 1.28; PBM binding z-score [16]: 1.69; PBM binding z-score [17]: 0.177; PBM binding z-score [18]: 2.2; PBM binding z-score [19]: 0.0153; PBM binding z-score [20]: 4.28

Question: For TCATATAGGTAATACAGGTGAAAGTTGGCATCTA, which PBM binding z-score [1] is on record?
Answer: 1.53

Question: And the PBM binding z-score [2]?
Answer: 1.59

Question: And the PBM binding z-score [3]?
Answer: 0.587

Question: What about the PBM binding z-score [4] of the same sequence?
Answer: 1.49

Question: What about the PBM binding z-score [5] of the same sequence?
Answer: 0.359

Question: What about the PBM binding z-score [6] of the same sequence?
Answer: 2.79

Question: And the PBM binding z-score [7]?
Answer: 3.47

Question: And the PBM binding z-score [8]?
Answer: 4.06

Question: And the PBM binding z-score [9]?
Answer: 4.44

Question: And the PBM binding z-score [10]?
Answer: 4.48

Question: What about the PBM binding z-score [11] of the same sequence?
Answer: 4.09

Question: And the PBM binding z-score [12]?
Answer: 3.7

Question: What about the PBM binding z-score [13] of the same sequence?
Answer: 1.17

Question: What about the PBM binding z-score [14] of the same sequence?
Answer: 1.27

Question: And the PBM binding z-score [15]?
Answer: 1.53

Question: What about the PBM binding z-score [16] of the same sequence?
Answer: 1.23

Question: What about the PBM binding z-score [17] of the same sequence?
Answer: 0.642

Question: And the PBM binding z-score [18]?
Answer: 1.77

Question: And the PBM binding z-score [19]?
Answer: 1.84

Question: And the PBM binding z-score [20]?
Answer: 0.87

Question: How did the PBM binding z-score [1] turn out when AGAACGAGGGCAATGAGTTGAGAGCACGGGTGGC was run?
Answer: 0.342

Question: What about the PBM binding z-score [2] of the same sequence?
Answer: -0.0458

Question: What about the PBM binding z-score [3] of the same sequence?
Answer: -0.343

Question: And the PBM binding z-score [4]?
Answer: -0.251

Question: What about the PBM binding z-score [5] of the same sequence?
Answer: -0.332

Question: And the PBM binding z-score [6]?
Answer: 1.42

Question: What about the PBM binding z-score [7] of the same sequence?
Answer: 1.39

Question: And the PBM binding z-score [8]?
Answer: 1.17

Question: And the PBM binding z-score [9]?
Answer: -0.064

Question: And the PBM binding z-score [10]?
Answer: 0.763

Question: What about the PBM binding z-score [11] of the same sequence?
Answer: 2.9

Question: What about the PBM binding z-score [12] of the same sequence?
Answer: 2.73

Question: And the PBM binding z-score [13]?
Answer: 0.608

Question: And the PBM binding z-score [14]?
Answer: -0.139

Question: What about the PBM binding z-score [15] of the same sequence?
Answer: 0.0206

Question: And the PBM binding z-score [16]?
Answer: 1.04

Question: What about the PBM binding z-score [17] of the same sequence?
Answer: 1.92

Question: What about the PBM binding z-score [18] of the same sequence?
Answer: 0.292

Question: And the PBM binding z-score [19]?
Answer: -0.276

Question: And the PBM binding z-score [20]?
Answer: 2.05

Question: Which PBM binding z-score [1] does the source give for TCACCAAGGTGAAAGGTCGTTGATGCACGCCTTG here?
Answer: 3.32

Question: What about the PBM binding z-score [2] of the same sequence?
Answer: 3.01

Question: What about the PBM binding z-score [3] of the same sequence?
Answer: -0.0102

Question: And the PBM binding z-score [4]?
Answer: 2.68

Question: And the PBM binding z-score [5]?
Answer: -0.932

Question: What about the PBM binding z-score [6] of the same sequence?
Answer: 5.28

Question: And the PBM binding z-score [7]?
Answer: 7.74

Question: What about the PBM binding z-score [8] of the same sequence?
Answer: 7.39

Question: What about the PBM binding z-score [9] of the same sequence?
Answer: 6.81

Question: And the PBM binding z-score [10]?
Answer: 7.43

Question: And the PBM binding z-score [11]?
Answer: 3.13

Question: And the PBM binding z-score [12]?
Answer: 4.81

Question: And the PBM binding z-score [13]?
Answer: 0.292

Question: And the PBM binding z-score [14]?
Answer: 0.0423

Question: And the PBM binding z-score [15]?
Answer: 0.508

Question: What about the PBM binding z-score [16] of the same sequence?
Answer: 3.77

Question: And the PBM binding z-score [17]?
Answer: -0.165

Question: What about the PBM binding z-score [18] of the same sequence?
Answer: 4.87

Question: And the PBM binding z-score [19]?
Answer: -0.322

Question: What about the PBM binding z-score [20] of the same sequence?
Answer: 3.17

Question: Which results are given for ATATGTAGATTACATCCGGGTCATTCAGGCTATG?
Answer: PBM binding z-score [1]: 1.18; PBM binding z-score [2]: 1.51; PBM binding z-score [3]: 0.625; PBM binding z-score [4]: 1.99; PBM binding z-score [5]: 0.664; PBM binding z-score [6]: 2.51; PBM binding z-score [7]: 1.42; PBM binding z-score [8]: 1.25; PBM binding z-score [9]: 0.659; PBM binding z-score [10]: 1; PBM binding z-score [11]: 1.44; PBM binding z-score [12]: 2.32; PBM binding z-score [13]: 1.43; PBM binding z-score [14]: 1.61; PBM binding z-score [15]: 1.18; PBM binding z-score [16]: 2.53; PBM binding z-score [17]: 1.22; PBM binding z-score [18]: 2.88; PBM binding z-score [19]: 0.587; PBM binding z-score [20]: 1.38

Question: Which PBM binding z-score [1] does the source give for TTACCAAGGGGAAAGGTCGTTGATGCACGCCTTG here?
Answer: 1.39

Question: What about the PBM binding z-score [2] of the same sequence?
Answer: 1.85

Question: And the PBM binding z-score [3]?
Answer: -0.0678

Question: What about the PBM binding z-score [4] of the same sequence?
Answer: 1.81

Question: What about the PBM binding z-score [5] of the same sequence?
Answer: -0.739

Question: And the PBM binding z-score [6]?
Answer: 3.79

Question: And the PBM binding z-score [7]?
Answer: 5.27

Question: And the PBM binding z-score [8]?
Answer: 6.57

Question: What about the PBM binding z-score [9] of the same sequence?
Answer: 4.47

Question: And the PBM binding z-score [10]?
Answer: 6.82

Question: What about the PBM binding z-score [11] of the same sequence?
Answer: 0.296

Question: What about the PBM binding z-score [12] of the same sequence?
Answer: 2.61

Question: What about the PBM binding z-score [13] of the same sequence?
Answer: 0.358

Question: What about the PBM binding z-score [14] of the same sequence?
Answer: 0.0839

Question: And the PBM binding z-score [15]?
Answer: 1.27

Question: What about the PBM binding z-score [16] of the same sequence?
Answer: 2.44

Question: And the PBM binding z-score [17]?
Answer: 0.149

Question: What about the PBM binding z-score [18] of the same sequence?
Answer: 2.73

Question: What about the PBM binding z-score [19] of the same sequence?
Answer: -0.553

Question: And the PBM binding z-score [20]?
Answer: 1.77

Question: For TAGCCTAGGTCATTCAGGGGCCAGGATAGAAAGC, which PBM binding z-score [1] is on record?
Answer: 4.96

Question: What about the PBM binding z-score [2] of the same sequence?
Answer: 3.81

Question: And the PBM binding z-score [3]?
Answer: 0.311

Question: What about the PBM binding z-score [4] of the same sequence?
Answer: 2.77

Question: And the PBM binding z-score [5]?
Answer: 0.864

Question: And the PBM binding z-score [6]?
Answer: 3.69

Question: What about the PBM binding z-score [7] of the same sequence?
Answer: 2.2

Question: And the PBM binding z-score [8]?
Answer: 2.42

Question: What about the PBM binding z-score [9] of the same sequence?
Answer: 0.232

Question: What about the PBM binding z-score [10] of the same sequence?
Answer: 1.26

Question: What about the PBM binding z-score [11] of the same sequence?
Answer: 1.12

Question: What about the PBM binding z-score [12] of the same sequence?
Answer: 2.85

Question: What about the PBM binding z-score [13] of the same sequence?
Answer: 0.258

Question: And the PBM binding z-score [14]?
Answer: -0.519

Question: And the PBM binding z-score [15]?
Answer: 1.31

Question: And the PBM binding z-score [16]?
Answer: 2.26

Question: And the PBM binding z-score [17]?
Answer: -0.068

Question: What about the PBM binding z-score [18] of the same sequence?
Answer: 3.5

Question: What about the PBM binding z-score [19] of the same sequence?
Answer: -0.579

Question: And the PBM binding z-score [20]?
Answer: 3.97
